# DRD3 antagonist: antagonists of human D3 dopamine receptor; P35462; D3R cells, DiscoveRx beta-arrestin luminescence, antagonist mode; hits give low values; max response, negative = inhibition, %; 360,000 compounds, 2.5% hits; in the data active = max response below about -50%; inconclusive = no clear call, values can overlap the other calls; note: % is set by controls: 0 for no effect and ±100 for the full control effect
#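 Cells expressing the human receptor were seeded at 1500 cells/well, incubated overnight at 37 degrees C in 5% CO2, then exposed to library compounds with dopamine controls for 90 minutes at 37 degrees C before luminescent detection.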
# D3 ag: activates the human D3 dopamine receptor; 410,000 compounds, 0.58% hits; max activation, %; D3R DiscoveRx beta-arrestin cells, luminescence, 90 min; P35462; in the data active = max activation above about 30%; note: 0% is about no effect
#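 Cells at 1500/well, incubated overnight, then treated with pinned compounds (dopamine as control) for 90 min at 37 degrees C. DiscoveRx reagent added for 30 - 60 minutes at room temperature; luminescence read.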
# PI4K2A block: blocks human PI4K2A kinase activity; Q9BTU6; AID 1346378; purified PI4K2A, ADP-Glo luminescence, 1 h; hits give low values; activity change, negative = inhibition, % at 76.9 µM; 420,000 compounds, 0.13% hits; in the data active = activity change below about -50%; inconclusive = mostly about -30% to -49%;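 note: -100% = wells without enzyme as full effect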
#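 Compounds are screened against recombinant PI4K2A using PI as substrate and ATP, the latter dispensed at 300 microM. Reactions run one hour at ambient temperature before ADP-Glo detection; full inhibition defined by wells lacking enzyme.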
# LDHA block: blocks human lactate dehydrogenase A; activity change, % (values are at about 110 or 230 µM); P00338; AID 1347041; 480,000 compounds, 0.15% hits; purified LDHA, NADH/diaphorase-resazurin fluorescence; hits give low values; in the data active = activity change below about -30%; inconclusive = mostly about -25% to -30%;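 note: plate controls were DMSO wells for no effect and wells without enzyme for full effect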
#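 Resorufin fluorescence (ex540/em590), read at 0 and 20 min after diaphorase/resazurin addition, reports the NADH left after a 5 min room-temperature reaction of 2 nM human LDH5 with 0.06 mM NADH and 0.2 mM pyruvate.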
# PI5P4K alpha inh: PI5P4K alpha (human) kinase inhibition | max response, % | 330,000 compounds, 1.2% hits | PI5P4Kalpha enzyme, ADP-Glo luminescence, 60 min; hits give low values; active = max response of -50% or lower; inconclusive = between -30% and -50%; inactive = -30% or higher; note: value at the top dose of about 77 µM; % is set by controls: 0 for no effect and ±100 for the full control effect
# Target sequence (P48426 whole entry, looked up): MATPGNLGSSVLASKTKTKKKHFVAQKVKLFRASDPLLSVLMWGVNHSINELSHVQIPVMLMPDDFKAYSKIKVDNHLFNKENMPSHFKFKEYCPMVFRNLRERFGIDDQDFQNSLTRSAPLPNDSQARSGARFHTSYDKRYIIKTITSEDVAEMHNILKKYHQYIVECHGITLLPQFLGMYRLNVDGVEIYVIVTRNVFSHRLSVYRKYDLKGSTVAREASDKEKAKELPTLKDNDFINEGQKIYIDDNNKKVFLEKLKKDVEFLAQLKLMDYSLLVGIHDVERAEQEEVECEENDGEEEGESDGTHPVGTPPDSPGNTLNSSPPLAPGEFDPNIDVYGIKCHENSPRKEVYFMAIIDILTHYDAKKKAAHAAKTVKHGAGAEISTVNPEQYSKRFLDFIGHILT
#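 qHTS, 1536-well: enzyme/substrate mix, compound by pin tool, 5 microM ATP final; RT 60 min; ADP-Glo reagents 1 (45 min) then 2 (30 min); luminescence.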
# An asterisk follows results filed as active; ? = inconclusive; · = no result given. Rows were chosen to be rich in hits. Some 3.3% of all compounds tested hit in one or more screens of this group.
SMILES,DRD3 antagonist,D3 ag,PI4K2A block,LDHA block,PI5P4K alpha inh
CNC(=O)CSc1nc2nn(-c3ccccc3)c(=O)c-2c2n1CCCCC2,?,-21.7,1.2,1.3,·
O=C(CSc1ccc2c(c1)OCCO2)Nc1ccc2c(c1)OCO2,4.9,-3.2,-1.4,1.0,-0.1
O=C(COC(=O)C1CCN(S(=O)(=O)c2ccccc2C(F)(F)F)CC1)NCc1ccc(F)cc1,-17.8,256.7*,-0.8,-4.2,-3.3
COc1cc(/C=N/Nc2ccccc2[N+](=O)[O-])ccc1OC(=O)c1ccccc1F,3.7,-5.2,-8.2,-0.3,0.7
O=C(Nc1nc2c(s1)CCCCC2)c1ccc(Cl)cc1,·,·,·,5.8,·
CCOC(=O)C(=O)Nc1nnc(CCc2ccccc2)s1,10.9,-0.8,7.3,-0.7,-65.8*
Cc1cc(C(F)(F)F)n(-c2nc(C(=O)O)cs2)n1,2.8,-9.2,-1.9,-6.1,0.4
O=C(NCCN1CCC(n2c(=O)[nH]c3ccccc32)CC1)N1c2ccccc2Sc2ccccc21,-111.4*,-13.2,0.8,3.3,-3.2
Oc1cc2ccccc2cc1-c1n[nH]c(=S)o1,-50.0*,-1.6,-12.4,6.4,-73.3*
O=C(NCCc1ccccc1)C1CCN(S(=O)(=O)c2cccc3nonc23)CC1,32.2,-2.4,-3.1,-4.4,0.2
Cc1ccc(NC(=O)C2(C#N)CCCC2)cc1,·,·,·,5.2,·
CCCN1CNc2c(c(=O)[nH]c(=S)n2CCc2ccc(Cl)cc2Cl)C1,·,·,·,-2.6,·
CCn1nc(C)c(Br)c1-c1nc(-c2ccc(C)cc2)no1,38.9,34.5*,-0.7,0.2,1.9
CCCCc1c(C)[nH]n(-c2nc(C)c(C(=O)Nc3cccc(OC)c3)s2)c1=O,·,·,·,-36.4*,·
CCN(Cc1cnn(C)c1)Cc1nc(Cc2ccccc2Cl)no1,-11.5,42.2*,0.8,-4.0,2.5
CSc1nc(C(C)C)nc(C)c1C(=O)Nc1ccc(Cl)cc1,·,·,·,0.0,·
C[C@@H]1CN([C@@H](C)CO)S(=O)(=O)c2ccc(Br)cc2O[C@@H]1CN(C)C(=O)c1ccc(F)cc1,?,-1.8,-0.4,0.7,-4.7
C=CCc1c(C)nc(Nc2nc(C)c3cc(C)ccc3n2)[nH]c1=O,·,·,·,11.6,·
COc1cc2nc(CSCC(=O)NCCC(C)C)[nH]c(=O)c2cc1OC,·,·,·,2.8,·
Cc1ccc(NC(=O)c2ccc3c(c2)CCC3)cc1,·,·,·,7.8,·
C#CCN1CCC(C(=O)NCCN(C(C)C)C(C)C)CC1,·,·,·,6.6,·
CSc1ccc(/C=C/C(=O)c2c(O)cc(C)oc2=O)cc1,0.2,14.4,-0.8,-1.4,-53.9*
O=C(O)c1cc(O)ccc1N=Nc1ccccc1,-20.5,-3.1,-0.4,-4.5,-8.0
Cc1c(C(=O)N2CCN(Cc3cccs3)CC2)oc2ccccc12,-79.4*,-24.0,1.2,-13.2,-1.2
c1ccc(-c2nnc(CN3CCN(c4ccccc4)CC3)o2)cc1,-17.0,54.6*,-8.0,2.2,-0.9
SMILES,DRD3 antagonist,D3 ag,PI4K2A block,LDHA block,PI5P4K alpha inh
O=C(c1ccccc1)N1CCN(Cc2c[nH]c3ccccc23)CC1,-85.2*,2.5,0.7,-0.3,0.0
Cc1cc(=O)oc2c(C)c(OC(C)C(=O)NC(Cc3c[nH]c4ccc(O)cc34)C(=O)O)ccc12 (stereo not given),?,-8.8,-2.8,6.7,0.7
CC1CC(C)(C)Nc2ccc(N=O)cc21 (stereo not given),-84.1*,-12.3,3.1,5.9,-6.4
O=C(c1ccc(F)c(C(F)(F)F)c1)N1CC2CCC1C2 (stereo not given),·,·,·,0.5,·
CC(=O)c1c(C)[nH]c(C(=O)OCC(=O)c2ccc(C)s2)c1C,-3.4,44.2*,0.5,-3.9,-7.7
O=C(CN1CCCC1)NC1CCCCC1,·,·,·,4.8,·
Cc1cc(C(=O)NCc2ccco2)c2ccccc2n1,12.2,-16.1,-4.3,-4.4,-5.9

# Screening data as filed in PubChem.
